PubChem BioAssay AID489028 (Sanford-Burnham Center for Chemical Genomics, 2010)
Hit rate of the full screen: of about 10,000 compounds, about 5,600 (56%) were called active. So high a share suggests a set chosen from earlier hits. A selection follows. Unmarked numbers belong to inactive results. Cut-off read from the data, not from the text of the source: active = inhibition above about 40%; inactive = the rest.

Molecular target: Protein Mdm4 (Homo sapiens) + E3 ubiquitin-protein ligase Mdm2 (Homo sapiens) (UniProt O15151+Q00987)
Experiment: inhibition of human Mdm2/MdmX pairing – luminescence, single concentration, confirmation (AID 489028)
Conditions: Mdm2-MdmX binding, luminescent assay; at 8 µM; hits give high values

Sequence of Protein Mdm4 (Homo sapiens) + E3 ubiquitin-protein ligase Mdm2 (Homo sapiens) (O15151 whole entry, looked up): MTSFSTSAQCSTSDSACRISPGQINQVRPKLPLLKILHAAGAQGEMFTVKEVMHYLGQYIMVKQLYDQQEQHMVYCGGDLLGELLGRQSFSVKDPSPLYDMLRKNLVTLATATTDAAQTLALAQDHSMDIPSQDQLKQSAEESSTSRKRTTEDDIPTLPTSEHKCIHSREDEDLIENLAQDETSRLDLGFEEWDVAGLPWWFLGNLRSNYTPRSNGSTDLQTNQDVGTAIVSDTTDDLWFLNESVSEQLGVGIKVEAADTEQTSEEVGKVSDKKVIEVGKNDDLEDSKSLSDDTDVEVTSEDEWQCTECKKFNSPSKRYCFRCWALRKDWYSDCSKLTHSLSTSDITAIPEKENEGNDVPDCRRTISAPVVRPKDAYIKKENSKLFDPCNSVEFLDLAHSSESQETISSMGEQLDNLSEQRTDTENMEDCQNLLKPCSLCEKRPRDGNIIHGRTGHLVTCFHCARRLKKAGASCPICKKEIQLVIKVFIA
Sequence of Protein Mdm4 (Homo sapiens) + E3 ubiquitin-protein ligase Mdm2 (Homo sapiens) (Q00987 whole entry, looked up): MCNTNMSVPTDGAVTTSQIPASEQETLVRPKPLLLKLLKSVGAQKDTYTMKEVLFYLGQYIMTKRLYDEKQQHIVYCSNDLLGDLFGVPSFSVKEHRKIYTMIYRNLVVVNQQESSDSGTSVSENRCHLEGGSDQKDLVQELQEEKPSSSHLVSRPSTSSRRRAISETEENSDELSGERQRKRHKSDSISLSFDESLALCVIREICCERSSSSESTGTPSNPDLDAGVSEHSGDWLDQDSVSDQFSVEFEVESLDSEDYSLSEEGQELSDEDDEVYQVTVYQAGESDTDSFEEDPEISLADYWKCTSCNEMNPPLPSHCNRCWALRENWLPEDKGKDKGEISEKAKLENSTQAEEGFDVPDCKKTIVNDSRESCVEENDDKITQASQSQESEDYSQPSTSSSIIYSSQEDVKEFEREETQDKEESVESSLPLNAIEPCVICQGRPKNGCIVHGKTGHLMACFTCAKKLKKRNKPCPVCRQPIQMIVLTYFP

| Compound | inhibition |
| --- | --- |
| NC(N)=N/N=C/c1ccc(OCc2ccc(Cl)cc2Cl)cc1 | 99.7% (active) |
| C=CCC[C@@H](Cc1ccc(F)cc1)C(=O)OC[C@H](Cc1c[nH]c2ccccc12)NC(=O)[C@@H](CC=C)CC(=O)N(CCO)Cc1ccccc1 | 21.8% |
| Brc1ccc2ncnc(NCc3cccnc3)c2c1 | 68.7% (active) |
| CCOc1cc(-c2cc(-c3ccc(NC(C)=O)cc3)nc(N)c2C#N)ccc1O | 31.6% |
| COc1ccc(CCn2c(=N)c(C(=O)NCC3CCCO3)cc3c(=O)n4cccc(C)c4nc32)cc1OC (stereo not drawn) | 48.1% (active) |
| COC(=O)c1sc(-c2ccc(C(C)(C)C)cc2)cc1NC(=O)/C=C/C(=O)O | 52.6% (active) |
| CCNS(=O)(=O)c1ccc(NC(=O)Nc2cccc(C(F)(F)F)c2)cc1 | 42.4% (active) |
| CN1CCN(c2ccccc2NC(=O)COc2ccc(C3CCCCC3)cc2)CC1 | 20% |
| O=C(Nc1ccc(C(=O)N2CCOCC2)cc1)Nc1cccc(C(F)(F)F)c1 | 70.3% (active) |
| Cc1ccc2nc(-c3ccc(Br)cc3)cn2c1 | 53.3% (active) |
| Cc1cccn2c(=O)c3cc(C(=O)NCCN4CCOCC4)c(=N)n(Cc4cccnc4)c3nc12 | 49.2% (active) |
| CCOc1cc(/C=C/c2nc3ccccc3c(=O)[nH]2)cc(Br)c1OC | 69.5% (active) |
| Cc1ccc2nc(-c3ccncc3)cc(C(=O)Nc3ccc4c(c3)OCCO4)c2c1 | 57% (active) |
| CC(Nc1nc(N2CCCC2)nc2ccccc12)c1ccccc1 (stereo not drawn) | 40.5% (active) |
| COc1ccc(CN(C)C(=O)c2cc(-c3ccc(C)cc3C)nc3ccccc23)c(OC)c1OC | 60.2% (active) |
| COc1cccc2cc(C(N)=O)/c(=N\NC(=O)c3ccccc3)oc12 | 44% (active) |
| CCN1CCN(CCNC(=O)c2ccc(/C=C3/Sc4ccccc4N(Cc4cccc(C)c4)C3=O)cc2)CC1 | 81.8% (active) |
| COc1ccc2sc(-c3ccc(S(C)(=O)=O)cc3)c(C#Cc3cncn3C)c2c1 | 60.5% (active) |
| CC(C)c1ccccc1OCC(O)CN(CC(O)COc1cccc2ccccc12)C(C)C (stereo not drawn) | 29.8% |
| CCCOc1ccccc1C1CC(=O)Nc2cc3c(cc21)OCO3 (stereo not drawn) | 61.9% (active) |

| Compound | inhibition |
| --- | --- |
| Cc1cc(C)nc(S/C=C/C(=O)c2ccccc2)n1 | 32.4% |
| O=C(Nc1cccc(C(F)(F)F)c1)c1ccc(N2CCNCC2)c([N+](=O)[O-])c1 | 8.6% |
| CN(NC(=O)c1ccccc1F)c1nc(C(F)(F)F)nc2ccccc12 | 57% (active) |
| COc1cccc(CNC(=O)Cc2csc(Nc3nc(=S)[nH]c4ccccc34)n2)c1 | 15.8% |
| COC(=O)Cc1[nH]n(-c2nc3ccccc3s2)c(=O)c1C(C)=Nc1ccc(OC)cc1 | 89.3% (active) |
| CCN1CCN(c2ccc(S(=O)(=O)N3CCCCC3)cc2NC(=O)Cc2c(Cl)cccc2Cl)CC1 | 30.6% |
| Cc1cc(C(=O)NC2CCCc3c2cnn3-c2cccc(C)c2C)c(C)o1 (stereo not drawn) | 61.6% (active) |
| Cc1ccc(CS(=O)(=O)c2ncc(Cl)c(C(=O)Nc3nnc(C)s3)n2)cc1 | 96.5% (active) |
| CC1(C)CCSC(/C=C/c2ccccc2)=N1 | 68% (active) |
| CCN(CCCNC(=O)c1ccc2c(c1)NC(=O)CN2C)c1cccc(C)c1 | 20.2% |
| CC[C@H]1CN2CCc3cc(OC)c(OC)cc3[C@@H]2C[C@@H]1C[C@H]1NCCc2cc(OC)c(OC)cc21 | 99.8% (active) |
| Cc1nnc(NC(=O)Nc2ccc(Cl)c(Cl)c2)s1 | 86.5% (active) |
| COc1ccc(-c2nc(-c3ccccc3)no2)c(OC)c1 | 50.4% (active) |
| CCOc1cc2[nH]c(=S)n(Cc3ccc(C(=O)N4CCN(C)CC4)cc3)c(=O)c2cc1OCC | -2.8% |
| CC(C)(C)CC(C)(C)NCC(O)COCCOc1ccc(Br)cc1 (stereo not drawn) | 51.1% (active) |
| O=C(Nc1cccc(-c2cccc(Cl)c2)c1)C1CCN(C2CCC2)CC1 | 31.5% |
| COc1ccc(C(C(=O)NC2CCCCC2)N(C(=O)CCl)c2ccccc2Cl)cc1 (stereo not drawn) | 100% (active) |
| CCCCC(O)(CCCC)C(=O)NN(C(=O)CCl)c1ccccc1 | 57.1% (active) |
| CCOC(=O)/C(=C\c1ccc([N+](=O)[O-])cc1)C(=O)c1cc(C(C)=O)c(Nc2ccccc2)s1 | 99.6% (active) |
| COc1ccc(C(=O)/C=C/Nc2ccccn2)cc1 | 25.4% |

| Compound | inhibition |
| --- | --- |
| COc1ccc(Br)cc1C(=O)NC(=S)Nc1cc(-c2nc3ccccc3[nH]2)ccc1C | 16.8% |
| FC(F)(F)c1nnc2c3ccccc3c(Cl)nn12 | 47% (active) |
| CC(=O)c1ccc(Oc2cc(C)nc(-n3nc(C)cc3C)n2)cc1 | 51.8% (active) |
| Cc1ccc(-c2csc(NC3OC(=O)c4ccccc43)n2)cc1 (stereo not drawn) | 76% (active) |
| O=C(C[C@H]1C/C=C\C[C@@H](NC(=O)OCC2c3ccccc3-c3ccccc32)C(=O)O[C@@H](c2ccccc2)CNC1=O)N[C@H](CO)Cc1ccccc1 | 28.4% |
| COc1cc2c(cc1NC(=O)COC(=O)/C=C/c1ccccc1)oc1ccccc12 | -6.7% |
| Fc1ccccc1/C=C1\CCCC2=C1Nc1ncnn1C2c1ccccc1F (stereo not drawn) | 83% (active) |
| Cc1nc(SCC(=O)Nc2cc(C)on2)c2c(C)c(C)sc2n1 | 27.6% |
| c1ccc(C2CCC(N3CCC(N4CCCCC4)CC3)CC2)cc1 (stereo not drawn) | 86.5% (active) |
| COc1ccc(-c2cc(C(=O)N(C)Cc3ccc(OC)c(OC)c3OC)c3ccccc3n2)cc1OC | 46.9% (active) |
| COc1ccc(CC(=O)N/N=C(\C)c2ccccn2)cc1 | 14.6% |
| C=CCn1c(SCc2c(C)noc2C)nc2sc3c(c2c1=O)CCC(C)C3 (stereo not drawn) | 57.9% (active) |
| O=C1N/C(=C/c2cccn2-c2ccccc2)C(=O)N1c1cccc(Cl)c1 | 59.4% (active) |
| COc1ccc2nc(Nc3nc4ccc(NC(C)=O)cc4s3)sc2c1 | 35.2% |
| N#CCC(=O)N/N=C/c1cn(Cc2ccc3ccccc3c2)c2ccccc12 | 23.6% |
| Cc1cc(C(=O)COc2ccccc2[N+](=O)[O-])c(C)n1-c1cccc(S(=O)(=O)N2CCOCC2)c1 | 58.5% (active) |
| CCCCN(CCCC)CCC(O)c1cc2c(Cl)cc(Cl)cc2c2cc(C(F)(F)F)ccc12 (stereo not drawn) | 21.1% |
| Cc1cccc(N(C)C(=O)c2cc3c(=O)[nH]c4ccc(C)cc4c3s2)c1 | 73.5% (active) |
